Hits are enriched below; roughly 4.7% of the tested compounds scored in any of these assays.
D1 antag = Antagonist of Human D 1 Dopamine Receptor: qHTS; D(1A) dopamine receptor (Homo sapiens), P21728; HEK293 TREx D1 cells, calcium flux, dopamine EC80; stronger effect = lower value; activity change, negative = inhibition, % at 10 µM; 3.2% of 360,000 active; AID 504652, 2011; in the data active means activity change below about -30%; further: on the % scale 0 is the no-effect control and ±100 the full control effect
Target sequence (P21728 whole entry, looked up): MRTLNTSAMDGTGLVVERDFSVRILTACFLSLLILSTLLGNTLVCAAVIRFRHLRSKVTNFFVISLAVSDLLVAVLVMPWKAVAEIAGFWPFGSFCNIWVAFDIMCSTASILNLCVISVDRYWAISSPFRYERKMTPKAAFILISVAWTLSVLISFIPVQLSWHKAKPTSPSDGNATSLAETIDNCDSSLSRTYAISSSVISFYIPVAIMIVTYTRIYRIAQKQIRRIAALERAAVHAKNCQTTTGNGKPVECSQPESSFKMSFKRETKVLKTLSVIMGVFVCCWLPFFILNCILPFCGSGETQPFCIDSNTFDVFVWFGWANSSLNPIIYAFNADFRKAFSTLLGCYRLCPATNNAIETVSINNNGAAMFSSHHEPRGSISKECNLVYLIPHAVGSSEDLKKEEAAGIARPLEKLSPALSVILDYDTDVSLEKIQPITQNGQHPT
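After overnight tetracycline induction at 30 C, force-coupled D1 HEK293 cells took up a no-wash calcium dye at room temperature. Compounds were added and monitored 180 s, and the response to EC80 dopamine was then recorded.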
TRHR enhancer = qHTS for Small Molecule Agonists and Allosteric Enhancers of Human TRH Receptor: Primary Screen for Enhancers. 0.66% of 360,000 active. AID 493056, 2011. enhancement, % at 2 µM. TRHR cells, fluo-8 calcium fluorescence, EC20 TRH enhancement; in the data active means enhancement above about 30%; further: 0% is about no effect
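TRHR-expressing cells loaded with fluo-8 calcium dye were read kinetically (ex 480/em 530) during compound addition, then stimulated with an EC20 of TRH (10 nM final). Enhancement of the Gq-mediated intracellular calcium response was scored.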
D1 ag = Allosteric Agonists of the Human D1 Dopamine Receptor: qHTS; D(1A) dopamine receptor (Homo sapiens), P21728; HEK293 T-REx D1 cells, calcium flux, agonist mode; 1% of 360,000 active; activation, % at 2 µM; further: 0% is about no effect
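Tetracycline-induced HEK293 TREx D1 cells, force-coupled to calcium signalling, were dye-loaded with a no-wash calcium kit. Compound was pin-added after a 10 s baseline. Fluorescence was read kinetically at 1 cycle/s for 180 s, with calcium rises flagged as agonism.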
TRHR agonist = qHTS for Small Molecule Agonists and Allosteric Enhancers of Human TRH Receptor: Primary Screen for Agonists; activation, % at 2 µM; 0.18% of 360,000 active; AID 493084, 2011; TRHR cells, calcium flux fluo-8, FDSS agonist mode; further: 0% is about no effect
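TRHR-expressing cells loaded with fluo-8 calcium dye; 23 nL library compound pin-transferred, kinetic FDSS fluorescence (Ex 480/Em 530) recorded about 180 s for agonist-induced calcium release, before a 10 nM TRH EC20 addition for potentiator mode.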
D1 potentiator = Potentiators of Human D1 Dopamine Receptor: qHTS; 0.036% of 360,000 active; D(1A) dopamine receptor (Homo sapiens), P21728; AID 504651, 2011; potentiation, % at 10 µM; HEK293 TREx D1 cells, calcium flux, dopamine EC20 potentiation; in the data active means potentiation above about 30%; further: 0% is about no effect
An asterisk follows results filed as active. Unless noted, no stated cut-off is given here; in the data, active means activation above about 30%; inactive means the rest.

For O=C(Nc1cccc(-n2cccn2)c1)C1CCCN(Cc2ccccc2F)C1 (stereo unspecified) the results were D1 antag -36.4*, TRHR enhancer -1.6, D1 ag 5.8, TRHR agonist -0.7 and D1 potentiator -8.3.
O=C(/C=C/c1ccccc1)NC(NC(=S)Nc1cc(Cl)ccc1Cl)C(Cl)(Cl)Cl (stereo unspecified) was read as D1 antag -36.7*, TRHR enhancer 1.7, D1 ag 4.0, TRHR agonist 1.9 and D1 potentiator -6.3.
For COc1ccc(CNC2CCN(Cc3ccccc3)CC2)cc1 the results were D1 antag 19.1, TRHR enhancer -3.2, D1 ag 32.2*, TRHR agonist 2.3 and D1 potentiator -8.4.
Screening N#CN1CCC(NC(=O)c2cccc(C(F)(F)F)c2)CC1 returned D1 antag 4.8, TRHR enhancer -0.2, D1 ag 0.2, TRHR agonist -1.5 and D1 potentiator -2.7.
Screening O=C1CC(c2nc3ccccc3[nH]2)CN1c1cccc(Cl)c1 (stereo unspecified) returned D1 antag 2.4, TRHR enhancer 1.1, D1 ag 2.6, TRHR agonist -0.5 and D1 potentiator -2.4.
`Cc1nn(C)c(C)c1CCNC(=O)Nc1ccccc1C(F)(F)F` gave D1 antag -5.1, TRHR enhancer 1.6, D1 ag 2.9, TRHR agonist 0.1 and D1 potentiator 0.1.
For CN(C)c1ccc(/C=C/C(O)=C2/C(=O)N(C)C3(C)CC2c2ccccc2O3)cc1 (stereo unspecified) the results were D1 antag -24.4, TRHR enhancer -5.7, D1 ag 68.8*, TRHR agonist 32.0* and D1 potentiator -5.0.
For CCc1cccc(OCCCn2ccnc2)c1 the results were D1 antag -31.5*, TRHR enhancer 0.3, D1 ag 5.6, TRHR agonist -0.5 and D1 potentiator -1.9.
CN(CC(=O)Nc1ccccc1Cl)C(=O)Cn1cc(C(F)(F)F)ccc1=O was read as D1 antag -32.5*, TRHR enhancer -8.1, D1 ag -1.6, TRHR agonist -0.3 and D1 potentiator 0.1.
For O=S(=O)(c1ccc(F)c(F)c1F)N1CCN(C(=S)NCc2ccccc2)CC1 the results were D1 antag -17.7, TRHR enhancer -5.4, D1 ag 11.9, TRHR agonist 2.3 and D1 potentiator 4.2.
Screening O=[N+]([O-])c1cc([N+](=O)[O-])c(Oc2ccc(Cl)c3cccnc23)cc1NN1CCCCC1 returned D1 antag 6.3, TRHR enhancer -2.9, D1 ag 2.4, TRHR agonist -0.1 and D1 potentiator 4.6.
For COc1ccccc1CNC(=O)CCC1N=C2c3ccccc3N=C(SCC(=O)Nc3ccc(F)cc3)N2C1=O (stereo unspecified) the results were D1 antag -27.0, TRHR enhancer -6.4, D1 ag -1.6, TRHR agonist -0.3 and D1 potentiator -3.3.
Screening Cc1cc(OCC(=O)Nc2ccc(S(=O)(=O)N3CCN(C)CC3)cc2)ccc1Cl returned D1 antag 33.9, TRHR enhancer -0.9, D1 ag 0.9, TRHR agonist 0.1 and D1 potentiator 0.2.
`N#Cc1nc(COc2ccc(F)cc2)oc1N1CCN(Cc2ccccc2)CC1` gave D1 antag 0.9, TRHR enhancer 0.7, D1 ag 2.0, TRHR agonist 0.4 and D1 potentiator 0.6.
O=C(COc1ccc(Br)cc1)NCCN1CCCC1 was read as D1 antag 9.1, TRHR enhancer 30.5*, D1 ag 0.2, TRHR agonist 0.4 and D1 potentiator -6.8.
`COc1ccc(-c2nc3ccccn3c2NCc2ccc3c(c2)OCO3)cc1` gave D1 antag 4.1, TRHR enhancer 1.6, D1 ag -0.4, TRHR agonist 0.4 and D1 potentiator -6.7.
Screening CN(C(=O)c1cccc(N2C(=O)C3CC=CCC3C2=O)c1)C1CCCCC1 (stereo unspecified) returned D1 antag -30.5*, TRHR enhancer -1.8, D1 ag 8.6, TRHR agonist 1.5 and D1 potentiator -2.9.
NS(=O)(=O)c1ccc(CCNC(=O)C2CCN(S(=O)(=O)c3ccccc3)CC2)cc1 was read as D1 antag -13.6, TRHR enhancer 15.2, D1 ag 7.5, TRHR agonist 0.4 and D1 potentiator -8.4.
`CCC(=O)Nc1ccc2c(c1)Cc1cc(NC(=O)CC)ccc1-2` gave D1 antag -7.3, TRHR enhancer -6.2, D1 ag -0.2, TRHR agonist -1.0 and D1 potentiator -8.7.
CCSc1nnc(NC(=O)Cn2cnc3c2c(=O)n(C)c(=O)n3C)s1 was read as D1 antag -13.1, TRHR enhancer -4.6, D1 ag 1.4, TRHR agonist 0.1 and D1 potentiator -4.3.
For c1ccc(SCCCCNC2CCCC2)cc1 the results were D1 antag -10.4, TRHR enhancer -4.9, D1 ag 11.2, TRHR agonist 1.6 and D1 potentiator -8.2.
For CN(C)S(=O)(=O)c1ccc2nc(NC(=O)c3cccnc3)sc2c1 the results were D1 antag 5.1, TRHR enhancer -4.6, D1 ag 1.6, TRHR agonist 0.0 and D1 potentiator -1.7.
For c1ccc(SCCc2ccncc2)cc1 the results were D1 antag -7.3, TRHR enhancer 0.7, D1 ag 3.9, TRHR agonist 0.1 and D1 potentiator -4.2.
COc1ccc(N(Cc2cccs2)C(=O)c2ccccc2C)cc1 was read as D1 antag -36.5*, TRHR enhancer -5.2, D1 ag 4.3, TRHR agonist -0.1 and D1 potentiator 1.2.
COc1ccc(-c2cn(Cc3ccc4ccccc4c3)nn2)cc1 was read as D1 antag -31.9*, TRHR enhancer -5.0, D1 ag 6.8, TRHR agonist 1.2 and D1 potentiator -3.3.
`CCN1C(=O)C(CC(=O)Nc2ccc(F)cc2)N(Cc2ccco2)C1=S` (stereo unspecified) gave D1 antag 13.3, TRHR enhancer 10.7, D1 ag 4.8, TRHR agonist 1.2 and D1 potentiator -3.0.
COc1ccc(/C=C2\CCc3ccccc3C2=O)cc1Cn1cccn1 was read as D1 antag -48.9*, TRHR enhancer -7.4, D1 ag 17.6, TRHR agonist 2.6 and D1 potentiator -8.8.
CCc1ccccc1NC(=O)c1cc(S(=O)(=O)N2CCCc3ccccc32)ccc1F was read as D1 antag 6.1, TRHR enhancer 11.0, D1 ag 5.8, TRHR agonist 1.1 and D1 potentiator -1.5.
Screening CCOC(=O)C1CCCN(C(=O)c2ccc(NC(=O)c3nsc4ccccc34)cc2)C1 (stereo unspecified) returned D1 antag -8.9, TRHR enhancer 5.2, D1 ag 3.8, TRHR agonist -0.6 and D1 potentiator -1.0.

Source: PubChem
